Sampled rows, rich in hits. Any-hit rate of the full collection: about 7.8%.
HCV inh – HCV inhibition. Huh7.5.1 HCVcc-Cre infection, luciferase reporter, 44 h. Potency, µM (series often up to 41.8 µM), without a hit: at the top dose activity change, negative = inhibition, actives largely listed as inhibitors. actives 3.4% (n = 340,000); active = well fitted inhibition curve with a large enough effect; inconclusive = small, poorly fitted or top-dose-only effect, or another doubt; inactive = no such curve, though single readings can be large or run the other way; also: potency is read from the fitted curve at half-maximal effect
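Infectious HCV cell culture screen: compound-treated cells (1,000/well, pre-plated 4 h) are infected with HCVcc-Cre at roughly 0.5 moi and grown 44 h. Infection is quantified by luciferase signal after 15 min substrate incubation at room temperature.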
HCMV antiviral – blocks human cytomegalovirus replication; AID 1259415; actives 4.5% (n = 410,000); activity change, negative = inhibition, % at 57.5 µM; HFF cells, HCMV-luciferase reporter, 72 h; hits give low values; in the data active = activity change below about -60%; inconclusive = no clear call, values can overlap the other calls; inactive = above about -39%
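Inhibition of viral replication was scored as loss of reporter luminescence in HFFs infected with HCMV-luciferase (MOI 1 PFU/cell) for 72 h; compounds tested at 2 doses, normalized to buffer and Salinomycin controls.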
VACV mCherry inh – inhibitors of vaccinia virus infection (mCherry reporter signal). Vaccinia virus mCherry reporter infection, fluorescence. Potency, µM (doses to about 36.5 µM), inactives show top-dose activity change, negative = inhibition, most hits filed as inhibitors. actives 0.63% (n = 310,000). AID 720579; calls by dose curve; tested in A549 cells; also: potency is read from the fitted curve at half-maximal effect; nearly all actives have a fitted effect of over 35% in size
Lassa entry inh – blocks Lassa virus binding to or entry into cells; Potency, µM (titrated, usually from 37.9 µM), for the others: at the highest dose activity change, negative = inhibition, hits mostly inhibitors; AID 540256; Lassa virus pseudotype entry inhibition, cell reporter; actives 1.2% (n = 300,000); calls by dose curve; tested in HEK293 cells; also: potency is read from the fitted curve at half-maximal effect; nearly all actives have a fitted effect of over 50% in size
Marburg entry inh – blocks Marburg virus binding to or entry into cells. Marburg virus pseudotyped entry inhibition, cell reporter. Potency, µM (titrated, usually from 37.8 µM), without a hit: top-dose activity change, negative = inhibition, usual class: inhibitors. actives 1.8% (n = 300,000); calls by dose curve; tested in HEK293 cells; also: potency is read from the fitted curve at half-maximal effect
Vaccinia Venus – vaccinia inhibition (Venus reporter); Vaccinia virus Venus reporter expression, fluorescence; Potency, µM (series often up to 36.5 µM), without a hit: at the highest dose activity change, negative = inhibition, actives largely listed as inhibitors; actives 0.46% (n = 330,000); calls by dose curve; tested in A549 cells; also: potency is read from the fitted curve at half-maximal effect; nearly all actives have a fitted effect of over 30% in size
Numbers without * were called inactive; i = inactive; ? = inconclusive; nt = no result shown; + = active, no number; ! = repeats disagree; [ ] = dose if it differs, or a comment. % is scaled to controls: 0 for no effect and ±100 for the full control effect.

SMILES | HCV inh | HCMV antiviral | VACV mCherry inh | Lassa entry inh | Marburg entry inh | Vaccinia Venus
COc1ccc(CCC(=O)NCCS(=O)(=O)N2CCN(c3ccccc3F)CC2)cc1 | -23% | -13 | -14% | -21%[46.1 µM] | 8% | ?
O=C(c1ccco1)N1CCN(C(=O)c2cc3sccc3n2Cc2ccccc2)CC1 | -27% | -71* | nt | ? | -6% | nt
CCn1c2ccccc2c2cc(NC(=O)c3cc(OC)c(OC)c(OC)c3)ccc21 | ? | -88* | ? | ? | 1.4µM* | ?
O=S(=O)(Nc1cccc(-c2ccc(N3CCCC3)nn2)c1)c1ccccc1C(F)(F)F | nt | 7 | -13% | 17%[46.1 µM] | nt | -9%
COc1ccc(C)cc1NC(=O)c1cnc2ccc(C)cn2c1=O | nt | 14 | -9% | nt | -8%[46.1 µM] | -6%
Cc1ccn2c(C=O)c(-c3ccc(F)cc3)c(C=O)c2c1 | 11µM* | -28 | nt | nt | nt | nt
CC(C)C[C@H]1CNC(=S)N1C[C@H]1CCCN1C[C@H](CC(C)C)N1C[C@H](Cc2ccc(O)cc2)N(CCc2ccccc2)C1=S | nt | -95* | 4% | nt | nt | -22%
O=S(=O)(NCCc1csc(-c2cccc(F)c2)n1)c1cc(F)ccc1F | nt | -106* | -15% | -3%[46.1 µM] | nt | -3%
O=C(Nc1cccc(OCC(=O)N2CCOCC2)c1)c1cccc([N+](=O)[O-])c1 | 9% | 35 | nt | 9% | 12% | nt
COc1cc(SC)ccc1C(=O)N1CCC(Cc2ccccc2)CC1 | nt | nt | nt | 8.2µM* | ? | nt
Nc1cccc(-c2nc3cc(S(=O)(=O)c4ccc5oc(-c6cccc(N)c6)nc5c4)ccc3o2)c1 | 5% | -83* | nt | ? | ? | nt
O=C(CSc1nc2c(oc3ccccc32)c(=O)n1Cc1ccco1)Nc1ccccc1Cl | nt | 9 | -29% | nt | -7%[46.1 µM] | ?
CCSc1nnc(NC(=O)COc2ccccc2[N+](=O)[O-])s1 | 10% | -87* | -10% | 18%[46.1 µM] | ? | -24%
Cc1csc2c(N3CCN(C(=O)c4ccc(C(C)(C)C)cc4)CC3)ncnc12 | ? | -63* | nt | nt | nt | nt
Cc1cc(NC(=O)CCCN2C(=O)/C(=C\c3cccs3)SC2=S)no1 | 5% | -34 | -14% | 17% | ? | 9%
O=C(NCc1ccccc1Cl)[C@H]1CCCN1C(=O)[C@H]1CCCN1C(=O)c1cccc2ccccc12 | nt | -1 | i | nt | nt | -1%
CCOc1ccccc1NC(=O)C1CCN(S(=O)(=O)Cc2ccccc2)CC1 | nt | -10 | 10% | -19%[46.1 µM] | ? | -1%
O=C(Cn1c(=O)n(-c2ccccc2)c(=O)c2sc3ccccc3c21)N1CCCC1 | nt | -19 | -6% | 5%[46.1 µM] | 4%[46.1 µM] | -3%
Cc1occc1C(=O)NCCN1Cc2ccccc2OC(c2ccccc2F)C1 (stereo unspecified) | nt | nt | -9% | nt | nt | 2%
COc1cc(OC)c(NC(=O)N2CCN3CCCCC3C2)cc1Cl (stereo unspecified) | nt | -4 | -10% | -6%[46.1 µM] | nt | -8%
CC(=O)N1c2ccc(S(=O)(=O)N3CCC(C(=O)N4CCN(c5cccc(C(F)(F)F)c5)CC4)CC3)cc2CC1C (stereo unspecified) | -6% | -66* | nt | nt | nt | nt
CCCOC(=O)c1ccc(Oc2cn[nH]c2-c2ccc(OCC)cc2O)cc1 | ? | 70 | ? | 7.9µM* | ? | ?
COc1ccc(/C=N/Nc2snc(SC)c2C#N)cc1OC | ? | 82 | nt | 6.3µM* | ? | -29%
CCCCCc1c(-c2ccccc2OC)ncn1CCc1ccccc1OC | nt | -83* | ? | nt | nt | ?
CCCCNC(=O)c1cnn2c(C)c(Cc3c(F)cccc3Cl)c(C)nc12 | nt | 7 | -25% | 4%[46.1 µM] | nt | -17%
SMILES | HCV inh | HCMV antiviral | VACV mCherry inh | Lassa entry inh | Marburg entry inh | Vaccinia Venus
C=CSc1sc(Cl)c(N2CCOCC2)c1[N+](=O)[O-] | 9% | ? | -12% | ? | ? | -8%
CN(CC(=O)NC1CCCc2ccccc21)S(=O)(=O)c1cccs1 (stereo unspecified) | -28% | -74* | -12% | 8% | ? | -16%
CCCc1nnc(NC(=O)Cc2coc3ccc(C(C)C)cc23)s1 | nt | 20 | -10% | ? | ? | -4%
CC(C)c1cnc2c(c1SCC(=O)Nc1ccc(OC(F)(F)F)cc1)c(=O)n(C)c(=O)n2C | nt | 9 | -19% | -6%[46.1 µM] | nt | -22%
CCCCCc1ccc(S(=O)(=O)NCCc2ccncc2)cc1 | 10µM* | ? | nt | 2% | -20% | nt
Cc1nn(Cc2ccc(C(=O)NC(C)(C)C)o2)c(C)c1Br | ? | -80* | nt | -9% | ? | ?
Cc1cccc(C)c1NC(=O)c1cn(-c2ccccc2)nc1-c1ccccc1 | ? | -64* | -1% | -3% | 17% | -15%
CNC(=O)C1CCC(Cn2c(=O)c3sccc3n(CC(=O)NCc3ccc(F)cc3)c2=O)CC1 (stereo unspecified) | nt | 33 | -6% | -9%[46.1 µM] | nt | -15%
COc1ccc(-c2c(C)nn3c(NC4CCCC4)cc(C)nc23)cc1OC | 10µM* | ? | nt | nt | nt | nt
COc1ccc(-c2nc3ncccn3c2Nc2ccc3c(c2)OCCO3)cc1 | -6% | 91 | ? | nt | 0% | -23%
CC(C)c1cccc(-c2ccc3c(c2)S(=O)(=O)c2cccc(C(=O)NCc4ccccc4)c2C3=O)c1 | 7% | -4 | -15% | nt | nt | ?
COc1ccccc1NC(=O)c1ccc(S(=O)(=O)N2CCCC(C)C2)cc1 (stereo unspecified) | ? | -64* | -23% | -10% | 3%[46.1 µM] | -8%
CN1C(=O)c2ccccc2Sc2ccc(NC(=O)COc3ccccc3)cc21 | nt | -63* | -10% | ? | nt | -24%
O=C(c1ccc(S(=O)(=O)Nc2ccc(F)cc2)cc1)N1CCN(c2ccccn2)CC1 | ? | -80* | -16% | ? | ? | -20%
COC(=O)c1ccc(CN2CCOc3ccc(CN4CCC(O)(c5cccnc5)CC4)cc3C2)cc1 | nt | nt | -26% | nt | nt | -26%
O=C(CCCOc1ccc(Cl)cc1Cl)N/N=C/c1ccc(Cl)cc1 | 3% | 24 | -22% | ? | ? | -12%
O=C(OCc1cccs1)c1ccccc1NS(=O)(=O)c1ccc2c(c1)OCCO2 | 8.9µM* | -16 | i | -25% | ? | -13%
COc1cc(/C=C/CN2CCOc3ccc(C(O)c4cccnc4)cc3C2)ccc1O (stereo unspecified) | nt | nt | -14% | nt | nt | -7%
CCN(CC)CCCNC(=O)c1cc2c(-c3cccc(OC)c3)nn(C)c2s1 | 11µM* | 75 | -7% | nt | nt | -23%
CN(C)CCCCSC(=N)N | nt | nt | -4% | nt | ? | -6%
CCc1ccccc1N(C)C | nt | nt | -8% | nt | nt | -4%
COc1ccc(CN2CCN(S(=O)(=O)c3ccc(C)cc3)CC2)cc1Br | 32µM* | -8 | nt | ? | ? | nt

Source: PubChem (National Center for Advancing Translational Sciences (NCATS))
